Assay results reported in publication PMC3315485, “Probing the Informational and Regulatory Plasticity of a Transcription Factor DNA–Binding Domain”.
Positions count from the first letter of the chain named.

What was measured:
Assay in all cases: MITOMI; MITOMI, 295 K (22 C); buffer, salt and pH not stated in the material; high values mean tight binding
Details in all cases: protein: ivt; label: fluorescent; dsDNA, one strand shown
MarA RQR = biological target: T1, MarA RQR (Escherichia coli, UniProt P0ACH5 1-127, W40R)
T1 sequence: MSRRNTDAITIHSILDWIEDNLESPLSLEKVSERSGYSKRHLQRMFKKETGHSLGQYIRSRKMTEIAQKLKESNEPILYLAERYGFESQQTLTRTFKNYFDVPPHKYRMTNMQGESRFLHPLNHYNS
Procedure, shortened: (§1)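 MarA protein variants were produced by in vitro transcription and translation using the RTS E. coli HY kit, with tRNA-lys-bodipy-fl added for fluorescent labelling. Each variant was screened by MITOMI against 64 synthesized versions of the mar binding site, and protein and DNA fluorescence were read on Genepix at 295K. Association constants came from MITOMI, and each site's value is relative to the highest-affinity site for that protein variant.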

MarA RTR = biological target: T2, MarA RTR (Escherichia coli, UniProt P0ACH5 1-127, W40R;Q43T)
T2 sequence: T1 sequence with Q43T
Procedure, shortened: as §1

MarA SAR = biological target: T3, MarA SAR (Escherichia coli, UniProt P0ACH5 1-127, W40S;Q43A)
T3 sequence: T1 sequence with R40S, Q43A
Procedure, shortened: as §1

MarA TRR = biological target: T4, MarA TRR (Escherichia coli, UniProt P0ACH5 1-127, W40T;Q43R)
T4 sequence: T1 sequence with R40T, Q43R
Procedure, shortened: as §1

## ATGTTCCGTTTTGCTAAAT
MarA RQR
  binding signal: 0.16 Ka relative to the best site of the variant
MarA RTR
  binding signal: 0.207 Ka relative to the best site of the variant
MarA SAR
  binding signal: 0.254 Ka relative to the best site of the variant
MarA TRR
  binding signal: 0.449 Ka relative to the best site of the variant
